The entries come from a sample that favours hits as a whole.
Methyltransferases: Primary Screen for Target Class Profiling of Small Molecule Inhibitors of Methyltransferases; purified enzyme, MTase-Glo SAH luminescence; stronger effect = lower value; calls only at 40 µM; 25,000 tested, 3.9% active; call rule not given here
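Each enzyme was reacted with SAM and its substrate, with compounds tested once at 40 uM; SAH formed was read by MTase-Glo luminescence.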
Active calls of the source: *; i = inactive; + = active, no number; ! = repeats disagree. On the % scale 0 is the no-effect control and ±100 the full control effect.

SMILES	Methyltransferases
CCCn1c(=O)c2ccccc2n2c(SCC(=O)Nc3ccc4c(c3)OCO4)nnc12	i
CC(=O)N(C)C1(c2ccccc2)CCN(CCC[C@]2(c3ccc(Cl)c(Cl)c3)CCCN(C(=O)c3ccccc3)C2)CC1	+
Cn1c(=O)c2ccc(C(=O)NC3CCCC3)cc2n2c(=O)n(CC(=O)NCc3ccc(Cl)cc3)nc12	i
O=C(O)Cn1nnc(-c2ccc(CN(CCCCOc3ccc(CN4CCCC4)cc3)CCc3ccccc3)cc2)n1	+
COc1ccccc1N1CCN(CCN(C(=O)c2ccc(F)cc2)c2ccccn2)CC1	i
CCn1c(=O)n(CC(=O)NCc2ccc3c(c2)OCO3)c(=O)c2cnc(-c3ccc(Cl)cc3)nc21	i
Cc1ccc(N2C(=O)c3cc4sccc4n3CC2(C)C(=O)NC2CCCCC2C)c(C)c1 (stereo not drawn)	i
Cc1ccc(CN2C(=O)c3cc(-c4cccs4)nn3CC2(C)C(=O)NC2CCCCCC2)cc1 (stereo not drawn)	i
CC(C)n1nc(CNC(=O)Cc2ccc(F)cc2)c2ccccc21	i
COc1ccccc1CNC(=O)C1(C)Cn2c(cc3ccccc32)C(=O)N1CCc1ccc(C)cc1 (stereo not drawn)	i
COc1ccc(CNC(=O)c2cc3n(n2)CC(C)(C(=O)NC2CCCC2)N(C)C3=O)cc1OC (stereo not drawn)	i
CCn1cc(C(=O)N2C[C@H](CO)C[C@H](CN3CCCC3)C2)c(C)n1	i
CN1CCN(Cc2ccc(NC(=O)Cc3ccc(Oc4cc(NC(=O)C5CC5)ncn4)cc3)cc2C(F)(F)F)CC1	+
CC1(C)CCCC2(C)c3c4c(c(=O)oc(=O)c3=CCC12)=CCC1C(C)(C)CCCC41C (stereo not drawn)	i
O=C(Nc1cc(-c2ccccc2)nn1-c1ccccc1)c1ccc([N+](=O)[O-])cc1	i
CC1=C2C3OC(=O)C(C)C3(O)CCC2(C)CCC1 (stereo not drawn)	i
CCc1ccc(S(=O)(=O)c2nnn3c2nc(N)c2cc(Cl)ccc23)cc1	i
CCOC(=O)c1cc2n(n1)CC(C)(C(=O)NC1CCCCCC1)N(Cc1ccc(OC)cc1)C2=O (stereo not drawn)	i
C=CC(=O)Nc1cccc(Oc2nc(Nc3ccc(N4CCN(C)CC4)cc3OC)ncc2Cl)c1	i
Cc1ccc(CNC(=O)CCn2ccc3cc(S(=O)(=O)N4CCCC4)ccc32)o1	i
C=C[C@H]1[C@H](O[C@@H]2O[C@H](CO)[C@@H](O)[C@H](O)[C@H]2O)OC=C(C(=O)OC)[C@H]1C[C@@H]1N[C@H](C(=O)O)Cc2c1[nH]c1ccccc21	i
CC1(C)CC[C@]2(C(=O)O)CC[C@]3(C)C(=CCC4[C@@]5(C)C[C@@H](O)[C@H](O)[C@@](C)(CO)C5CC[C@]43C)C2C1 (stereo partly drawn)	i
COc1nc(C)cnc1NS(=O)(=O)c1cccnc1-c1ccc(-c2nnco2)cc1	i
CCCN(C/C=C/c1ccccc1)C(=O)c1cccc(OCC(N)=O)c1	i
O=C1Nc2ccccc2C12CN([S+](=O)([O-])c1ccccc1)C2	i
SMILES	Methyltransferases
COCCNc1nc2c(S(=O)(=O)c3ccccc3)nnn2c2ccc(Cl)cc12	i
CC1(C(=O)NC2CCCCCC2)Cn2c(cc3occc32)C(=O)N1Cc1cccc(F)c1 (stereo not drawn)	i
O=[N+]([O-])c1ccc(CNc2nc(NCc3cccc(C(F)(F)F)c3)nc3nc[nH]c23)cc1	+!
CC(C)CCN1C(=O)c2ccccc2CC1(C)C(=O)NCc1ccc(Cl)cc1 (stereo not drawn)	i
CC(=O)NCC(=O)N1C2CCC1c1cc(Nc3ncc(C(F)(F)F)c(NC4CCC4)n3)ccc12 (stereo not drawn)	+
Cc1nnc(C[C@@H]2C=C(c3ccc(Cl)cc3)c3ccccc3-n3c(C)nnc32)o1	+
O=C(CCn1ccc2cc(S(=O)(=O)N3CCCCC3)ccc21)NCCCc1ccccc1	i
COc1ccc(C(C)NC(=O)c2noc(-c3ccc(F)cc3)n2)cc1OC (stereo not drawn)	i
CC(C)CC(NC(=O)OCc1ccccc1)C(=O)NC(CC(C)C)C(=O)NC(CCC(=O)O)C(=O)Nc1ccc2ccccc2c1 (stereo not drawn)	i
CCCCOc1ccc(CNC(=O)c2cc3n(n2)CC(C)(C(=O)NCc2ccc(F)cc2)N(C)C3=O)cc1 (stereo not drawn)	i
O=S(=O)(NC1CCC(c2cc(F)ccc2F)(S(=O)(=O)c2ccc(Cl)cc2)CC1)C(F)(F)F (stereo not drawn)	i
CCn1c(CN2CCN(c3nc(C)cnc3C)CC2)nnc1C1CC(N)C1 (stereo not drawn)	i
CC1(C)CC(=O)c2c(C(F)(F)F)nn(-c3ccc(C(N)=O)c(NC4CCC(OC(=O)CN)CC4)c3)c2C1 (stereo not drawn)	+!
CC1(C(=O)NC2CCCCCCC2)Cn2c(ccc2-c2ccccc2)C(=O)N1Cc1cccnc1 (stereo not drawn)	i
CCC1c2ccc(C)n2CCN1C(=O)Nc1cc(Cl)ccc1C(=O)OC (stereo not drawn)	i
O=C(CCn1ccc2cc(S(=O)(=O)N3CCCC3)ccc21)NCc1ccco1	i
O=C(O)CNC(=O)C(CS)Cc1ccccc1 (stereo not drawn)	+
COC(=O)C1=C2Nc3ccccc3C23CCN2CCCC(C(C)O)(C1)C23 (stereo not drawn)	+
O=C(Nc1nc2ccccc2n1CCc1ccccc1)c1ccccc1	i
CCS(=O)(=O)c1cccc(-c2cc(C(=O)NC3CCN(C)CC3)c(C)c3[nH]c4ncc(C)cc4c23)c1	+
CC1(C(=O)NCc2ccccc2)Cn2c(nc3ccccc32)C(=O)N1Cc1ccc(Cl)cc1 (stereo not drawn)	i
CCCN1C(=O)c2c(C(=O)NCCN3CCOCC3)ncn2CC1(C)C(=O)NCc1ccc(F)cc1 (stereo not drawn)	i
COc1cc2c(Nc3ccc(NC(=O)c4ccccc4)cc3)ncnc2cc1OCCCN1CCOCC1	i
COc1cc2nc(-c3cc(F)ccc3O)nc(N[C@@H]3CNC[C@H]3C(C)(C)O)c2cc1OC	i
Cc1nc([C@](C)(O)CO)sc1-c1cnc(N)c(O[C@H](C)c2cc(F)ccc2-n2nccn2)c1	+
C=C1C(=O)O[C@@H]2/C=C(\CO)CC/C=C(/C=O)C[C@H](O)[C@@H]12	+
